Reference: PubChem BioAssay (NCATS)
Records with an inconclusive call do not appear. The source made the active and inactive calls. The call rests on the fitted dose curve; in most records, active means well fitted curve in the direction sought with a large enough effect; inconclusive means small, poorly fitted or top-dose-only effect, or another doubt; inactive means no such curve, though single readings can be large; an effect the other way counts as inactive or inconclusive.

Legend:
HEK293 = test: Cytotoxic Profiling of Annotated Libraries Using Quantitative High-Throughput Screening (AID 1296008); conditions: Five cell lines viability, CellTiter-Glo ATP luminescence, 48-72 h; max response: active compounds read low; further: nearly all actives have a fitted effect of over 60% in size; further: potency means the concentration at half of the fitted maximal effect; on max response: on the % scale 0 is the no-effect control and ±100 the full control effect
In short: (§1)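 Cytotoxicity was measured as CellTiter-Glo ATP luminescence, read after 10 min at room temperature. Compound treatment of the cells lasted 48 or 72 hr at 37 degrees Celsius in a qHTS format.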

HaCat [1] = test: as above; conditions: Five cell lines viability, CellTiter-Glo ATP luminescence, 48-72 h; max response: active compounds read low
In short: as §1

KB-3-1 = test: as above; conditions: Five cell lines viability, CellTiter-Glo ATP luminescence, 48-72 h; max response: active compounds read low
In short: as §1

NIH3T3 [2] = test: as above; conditions: Five cell lines viability, CellTiter-Glo ATP luminescence, 48-72 h; max response: active compounds read low
In short: as §1

HACAT [3] = test: qHTS assay to identify novel small-molecules to repurpose for Merkel cell carcinoma treatment (AID 1296009); conditions: MCC and control cell lines, CellTiter-Glo viability, 72 h; series mostly up to 44.8 µM; further: nearly all actives have a fitted effect of over 60% in size
In short: (§2)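 Cell viability, measured as CellTiter-Glo luminescence, was normalized between DMSO and no-cell wells. The cells had been exposed to 8- or 11-point compound dilutions for 72 hr at 37 degree celsius.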

NIH3T3 [4] = test: as above; conditions: MCC and control cell lines, CellTiter-Glo viability, 72 h; at 44.8 µM (top of the series) unless noted
In short: as §2

C33A = test: Primary qHTS to identify gynecologic anti-cancer compounds using libraries of approved drugs and bioactive compounds (AID 1345084); conditions: Gynecologic cancer cell panel viability, ATPlite luminescence, 48 h; series mostly up to 57.5 µM; further: nearly all actives have a fitted effect of over 55% in size; further: potency means the concentration at half of the fitted maximal effect; on activity change, negative = cytotoxicity: on the % scale 0 is the no-effect control and ±100 the full control effect
In short: (§3)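 Cytotoxicity screen measuring ATP content by luciferase luminescence. Each compound is applied at five concentrations for 48 h at 37 C with 5% CO2.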

CAOV3 = test: as above; conditions: Gynecologic cancer cell panel viability, ATPlite luminescence, 48 h; series mostly up to 57.5 µM
In short: as §3

CASKI = test: as above; conditions: Gynecologic cancer cell panel viability, ATPlite luminescence, 48 h; series mostly up to 57.5 µM
In short: as §3

Es-2 = test: as above; conditions: Gynecologic cancer cell panel viability, ATPlite luminescence, 48 h; series mostly up to 57.5 µM
In short: as §3

HeLa = test: as above; conditions: Gynecologic cancer cell panel viability, ATPlite luminescence, 48 h; series mostly up to 57.5 µM
In short: as §3

Hek293T [5] = test: as above; conditions: Gynecologic cancer cell panel viability, ATPlite luminescence, 48 h, control line for the selectivity index; series mostly up to 57.5 µM
In short: as §3

JEG-3 = test: as above; conditions: Gynecologic cancer cell panel viability, ATPlite luminescence, 48 h; series mostly up to 57.5 µM
In short: as §3

HEK293T [6] = test: qHTS assay to identify novel small-molecules to repurpose for Merkel cell carcinoma treatment (AID 1296009); conditions: MCC and control cell lines, CellTiter-Glo viability, 72 h; at 44.8 µM (top of the series) unless noted; further: nearly all actives have a fitted effect of over 60% in size
In short: as §2

CCCC(=O)O[C@@H]1[C@@H]2[C@@H](OC(C)=O)[C@]3(C)C(=O)[C@H]4[C@@H](OC(C)=O)C(C)(C)C[C@H]4[C@]3(C)C(=O)[C@@]2(OC(C)=O)C[C@@H]1C
inactive: max response (HEK293) 3.97% | outcome (HaCat [1]) | max response (KB-3-1) 8.81% | outcome (NIH3T3 [2]) | Potency (HACAT [3]) | outcome (NIH3T3 [4]) inactive [at 17.4 µM] | Potency (C33A) | Potency (CAOV3) | Potency (CASKI) | Potency (Es-2) | Potency (HeLa) | Potency (Hek293T [5]) | Potency (JEG-3)

CCC1C(=O)N(C)c2cnc(Nc3ccc(C(=O)NC4CCC(N5CCN(CC6CC6)CC5)CC4)cc3OC)nc2N1C(C)C (stereo unspecified)
active: Potency (HEK293) 5.8 nM | Potency (HaCat [1]) 36.6 nM | Potency (KB-3-1) 5.2 nM | Potency (NIH3T3 [2]) 1.64 µM

C[C@@H]1O[C@@H](O[C@@H]2[C@@H](O)[C@@H](O[C@]3(CO)O[C@H](CO)[C@@H](O)[C@@H]3OC(=O)/C=C/c3ccc(O)cc3)O[C@H](CO)[C@H]2OC(=O)/C=C/c2ccc(O)cc2)[C@H](O)[C@H](O)[C@H]1O[C@@H]1O[C@@H](C)[C@H](O[C@@H]2OC[C@](O)(CO)[C@H]2O)[C@@H](O)[C@H]1O
inactive: outcome (HEK293) | outcome (HaCat [1]) | max response (KB-3-1) 3.92% | max response (NIH3T3 [2]) -0.786% | outcome (HACAT [3]) inactive [at 9.27 µM] | outcome (HEK293T [6]) inactive [at 9.27 µM] | activity change, negative = cytotoxicity (C33A) 8.98% [at 11.6 µM] | activity change, negative = cytotoxicity (CAOV3) 0.132% [at 11.6 µM] | activity change, negative = cytotoxicity (CASKI) 12.2% [at 11.6 µM] | activity change, negative = cytotoxicity (Es-2) -1.87% [at 11.6 µM] | activity change, negative = cytotoxicity (HeLa) 10.7% [at 11.6 µM] | activity change, negative = cytotoxicity (Hek293T [5]) -1.85% [at 11.6 µM] | activity change, negative = cytotoxicity (JEG-3) 3.39% [at 11.6 µM]

C=CC1C(OC2OC(CO)C(O)C(O)C2O)OC=C(C(=O)OC)C1CC(=O)OCC1C(C)C(O)CC1C(CO)COC(=O)CC1C(C(=O)O)=COC(OC2OC(CO)C(O)C(O)C2O)/C1=C\C (stereo unspecified)
inactive: max response (HEK293) 0.0453% | outcome (HaCat [1]) | outcome (KB-3-1) | max response (NIH3T3 [2]) -19.3% | outcome (HACAT [3]) inactive [at 9.27 µM] | activity change, negative = cytotoxicity (C33A) 0.0118% [at 11.6 µM] | activity change, negative = cytotoxicity (CAOV3) 12.7% [at 11.6 µM] | activity change, negative = cytotoxicity (CASKI) 1.02% [at 11.6 µM] | activity change, negative = cytotoxicity (Es-2) -2.47% [at 11.6 µM] | activity change, negative = cytotoxicity (HeLa) 2.07% [at 11.6 µM] | activity change, negative = cytotoxicity (Hek293T [5]) 1.07% [at 11.6 µM] | activity change, negative = cytotoxicity (JEG-3) 0.819% [at 11.6 µM]

CN1CCN(C(=O)c2ccc3cc(CCNc4ncnc5ccc(C#N)cc45)ccc3c2)CC1
active: Potency (HEK293) 2910 nM
inactive: outcome (HaCat [1]) | max response (KB-3-1) -26.4% | max response (NIH3T3 [2]) -2.38% | Potency (HACAT [3]) | Potency (C33A) | Potency (CAOV3) | Potency (CASKI) | Potency (Es-2) | Potency (HeLa) | Potency (Hek293T [5])

CC1=CC(=O)CC(C)(C)[C@H]1/C=C/C(CO)O[C@@H]1O[C@H](CO)[C@@H](O)[C@H](O)[C@H]1O (stereo partly specified)
inactive: max response (HEK293) -4.12% | outcome (HaCat [1]) | outcome (KB-3-1) | max response (NIH3T3 [2]) -2.41% | Potency (HACAT [3]) | Potency (C33A) | Potency (CAOV3) | Potency (CASKI) | Potency (Es-2) | Potency (HeLa) | Potency (Hek293T [5]) | Potency (JEG-3)

OCC1OC(Oc2cc(O)cc(/C=C/c3ccc(O)cc3)c2)C(O)C(O)C1O (stereo unspecified)
inactive: max response (HEK293) 2.65% | outcome (HaCat [1]) | max response (KB-3-1) 5.61% | max response (NIH3T3 [2]) -0.337% | Potency (HACAT [3]) | Potency (C33A) | Potency (CAOV3) | Potency (CASKI) | Potency (Es-2) | Potency (HeLa) | Potency (Hek293T [5]) | Potency (JEG-3)

COc1ccc([C@@]2(O)c3c(ccc(CC=C(C)C)c3O)NC(=O)[C@@H]2OC)cc1
inactive: outcome (HEK293) | outcome (HaCat [1]) | max response (KB-3-1) 8.3% | max response (NIH3T3 [2]) 4.4% | Potency (HACAT [3]) | outcome (HEK293T [6]) | Potency (C33A) | Potency (CAOV3) | Potency (CASKI) | Potency (Es-2) | Potency (HeLa) | Potency (Hek293T [5])

CC1(C)CCCC2(C)C1CC(=O)C13CC(CCC12)C(O)(CO)C3 (stereo unspecified)
active: Potency (Es-2) 4.47 µM
inactive: max response (HEK293) 0.204% | outcome (HaCat [1]) | max response (KB-3-1) 8.26% | max response (NIH3T3 [2]) 2.51% | Potency (HACAT [3]) | Potency (C33A) | Potency (CAOV3) | Potency (CASKI) | Potency (HeLa) | Potency (Hek293T [5]) | Potency (JEG-3)

CO/N=C(/C(=O)N[C@@H]1C(=O)N2C(C(=O)O)=C(Cn3ccc(=N)n3CCO)CS[C@H]12)c1csc(N)n1
inactive: max response (HEK293) -94.3% | outcome (HaCat [1]) | max response (KB-3-1) -6.11% | outcome (NIH3T3 [2]) | Potency (HACAT [3]) | outcome (NIH3T3 [4]) | Potency (C33A) | Potency (CASKI) | Potency (Es-2) | Potency (HeLa) | Potency (Hek293T [5]) | Potency (JEG-3)

COc1c2cc(c(O)c1OC)-c1cc(ccc1O)CCC(O)CCCC2 (stereo unspecified)
inactive: max response (HEK293) 1.1% | outcome (HaCat [1]) | outcome (KB-3-1) | max response (NIH3T3 [2]) -1.69% | Potency (HACAT [3]) | Potency (C33A) | Potency (CAOV3) | Potency (CASKI) | Potency (Es-2) | Potency (HeLa) | Potency (Hek293T [5]) | Potency (JEG-3)

O=C(/C=C/c1ccccc1)OC[C@]12O[C@H]1[C@@H](O)[C@@H]1C=CO[C@@H](O[C@@H]3O[C@H](CO)[C@@H](O)[C@H](O)[C@H]3O)[C@@H]12
inactive: outcome (HEK293) | outcome (HaCat [1]) | outcome (KB-3-1) | outcome (NIH3T3 [2]) | Potency (HACAT [3]) | outcome (HEK293T [6]) inactive [at 17.4 µM] | outcome (NIH3T3 [4]) inactive [at 17.4 µM] | Potency (C33A) | Potency (CAOV3) | Potency (CASKI) | Potency (Es-2) | Potency (HeLa) | Potency (Hek293T [5]) | Potency (JEG-3)

COC(=O)C12C(=O)C(C)=C(O)C1(C)C(C)=CC1C3(CO)CCC(O)C(C)(C)C3CCC12C (stereo unspecified)
inactive: max response (HEK293) 1.96% | outcome (HaCat [1]) | max response (KB-3-1) -2.12% | max response (NIH3T3 [2]) -3.91% | Potency (HACAT [3]) | Potency (C33A) | Potency (CAOV3) | Potency (CASKI) | Potency (Es-2) | Potency (HeLa) | Potency (Hek293T [5]) | Potency (JEG-3)
